Screening data: PubChem, several laboratories
The list is not random: actives were taken first. Their share in the collection is about 1.2%.
NPR2 activator – human GC-B receptor activators, primary screen, HEK293 GC-B cells, cGMP TR-FRET, EC30 CNP; activation, % at 10 µM; hit rate 0.11% among 370,000; Atrial natriuretic peptide receptor 2 (Homo sapiens), P20594; 0% at EC30 CNP, 100% saturating CNP;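 active = activation at 10 µM reaching about 35% in either raw or pattern-adjusted values, limit read from the data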
PLC-beta3 inh – human PLC-beta3 inhibitors, primary screen, biochemical, fluorescence; 1-phosphatidylinositol 4,5-bisphosphate phosphodiesterase beta-3 (Homo sapiens), Q01970; Purified PLC-beta3, fluorogenic substrate; inhibition, % at 12.2 µM; hit rate 0.18% among 370,000; AID 720704, 2013; in the data active = inhibition above about 11%;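 note: 0% = median of compound wells on plate and 100% = full blocker control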
NPR1 activator – GC-A stimulated cGMP production enhancers – HEK293 GC-A cells, cGMP TR-FRET, EC30 ANP, primary screen; Atrial natriuretic peptide receptor 1 (Homo sapiens), P16066; 0% at EC30 ANP, 100% saturating ANP; activation, % at 10 µM; hit rate 0.14% among 370,000; AID 1671463, 2021; in the data active = activation above about 40%
Target sequence (P16066 whole entry, looked up): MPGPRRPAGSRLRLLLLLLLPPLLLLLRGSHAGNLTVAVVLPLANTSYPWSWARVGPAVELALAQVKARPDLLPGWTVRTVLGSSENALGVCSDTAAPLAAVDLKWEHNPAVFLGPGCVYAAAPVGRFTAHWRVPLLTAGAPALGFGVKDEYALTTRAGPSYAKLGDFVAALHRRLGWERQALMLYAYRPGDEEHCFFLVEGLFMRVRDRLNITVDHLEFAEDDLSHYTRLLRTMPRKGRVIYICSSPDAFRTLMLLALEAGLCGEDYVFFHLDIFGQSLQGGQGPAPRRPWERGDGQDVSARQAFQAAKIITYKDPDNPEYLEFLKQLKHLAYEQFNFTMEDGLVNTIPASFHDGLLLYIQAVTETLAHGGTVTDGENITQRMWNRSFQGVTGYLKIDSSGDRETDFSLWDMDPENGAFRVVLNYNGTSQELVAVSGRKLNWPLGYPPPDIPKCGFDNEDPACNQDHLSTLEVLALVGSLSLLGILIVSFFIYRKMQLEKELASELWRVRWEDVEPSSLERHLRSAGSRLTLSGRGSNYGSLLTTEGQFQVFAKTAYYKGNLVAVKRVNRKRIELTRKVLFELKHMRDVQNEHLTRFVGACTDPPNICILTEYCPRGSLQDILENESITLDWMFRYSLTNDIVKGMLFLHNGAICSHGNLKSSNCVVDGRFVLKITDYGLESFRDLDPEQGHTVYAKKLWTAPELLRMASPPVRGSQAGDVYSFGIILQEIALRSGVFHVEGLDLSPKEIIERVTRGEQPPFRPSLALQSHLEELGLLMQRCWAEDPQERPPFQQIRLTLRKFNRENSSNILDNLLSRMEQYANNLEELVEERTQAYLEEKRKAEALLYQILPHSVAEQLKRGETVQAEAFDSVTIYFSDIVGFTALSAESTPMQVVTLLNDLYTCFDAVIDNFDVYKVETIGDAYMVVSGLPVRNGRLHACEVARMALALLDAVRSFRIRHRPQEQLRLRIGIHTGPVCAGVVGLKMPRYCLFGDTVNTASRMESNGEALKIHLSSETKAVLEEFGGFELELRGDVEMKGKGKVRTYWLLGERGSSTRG
PLCg1 inh – PLC-gamma1 enzyme inhibitors, primary screen, biochemical, fluorescence, purified enzyme; fluorogenic substrate; hit rate 0.84% among 370,000; inhibition, % at 12.2 µM; 1-phosphatidylinositol 4,5-bisphosphate phosphodiesterase gamma-1 (Homo sapiens), P19174
PLCgamma1 ctr – PLC-gamma1 enzyme inhibitors, counter-screen for PLC-beta3 inhibitor project, biochemical, fluorescence; shares compounds with PLCg1 inh; inhibition, % at 12.3 µM; hit rate 3.1% among 3,300; purified PLC-gamma1, fluorogenic substrate
PLCbeta3 conf – PLC-beta3 inhibitor confirmation, biochemical, fluorescence, purified enzyme | AID 743261, 2014 | fluorogenic substrate fluorescence | shares compounds with PLCg1 inh | inhibition, % at 12.3 µM | hit rate 1% among 3,300; in the data active = inhibition above about 11%
Numbers without * were called inactive; i = inactive; nt = no result given. Cut-off read from the data, not from the text of the source, unless noted: active = inhibition above about 9.5%; inactive = the rest.

SMILES	NPR2 activator	PLC-beta3 inh	NPR1 activator	PLCg1 inh	PLCgamma1 ctr	PLCbeta3 conf
O=C(NCC(c1ccccc1)c1ccccc1)[C@H](Cc1ccccc1)NC1(C(=O)NC2CCCCC2)CCOCC1	-21.4	3.2	-18.3	13.8*	1.9	5.0
CNC(=O)c1[nH]cnc1C(=O)NCC(=O)OC(C)(C)C	0.4	1.2	1.3	-0.7	nt	nt
CN(Cc1ccccc1)C(=O)c1ccc(NC(=O)Cc2ccc(NC(=O)C3CCN(C(=O)C4CCCC4)CC3)cc2)cc1	0.0	5.3	0.2	10.0*	-3.8	3.0
Cn1cnc2c(=O)[nH]cc([N+](=O)[O-])c21	4.1	0.6	3.0	1.5	nt	nt
Cc1c(CN(C)C(=O)c2ccc(Br)o2)cnn1C	-4.2	4.9	0.7	11.9*	-7.3	-4.6
Cc1cc(C(=O)NCC2CCCCC2)ccc1[N+](=O)[O-]	-3.6	1.2	0.3	10.9*	-5.7	-1.1
COc1ccc(CNC(=O)C2(CC3CC(c4ccccc4)=NO3)CCN(C(=O)C3(C)CC3)CC2)cc1 (stereo not drawn)	1.3	7.2	-1.9	10.8*	-2.4	2.0
O=C(Nc1nc(-c2ccc(F)c(F)c2)cs1)Nc1ccc(F)cc1F	-6.9	2.8	11.8	10.0*	2.8	-0.8
COc1c(OC(C)=O)ccc(/C=C/c2ccc3ccccc3n2)c1[N+](=O)[O-]	-5.1	6.2	2.8	14.5*	0.7	-21.1
CCCc1nnc(SCC(=O)Nc2cc(C)on2)n1CCOC	-3.0	-6.6	-2.6	-0.9	nt	nt
COc1ccc(N=Cc2c(C)[nH][nH]c2=O)cc1	-6.5	8.1	-2.9	9.9*	0.8	1.4
CCN(CC)C(=O)C1=C(C)N(CCC2=CCCCC2)C(=O)C(CC(=O)NCC2CCCCC2)C1 (stereo not drawn)	-1.4	3.8	0.1	0.3	nt	nt
Fc1ccc(CSc2ncnc3c2oc2ccccc23)cc1	-8.6	4.0	-3.2	10.4*	-5.8	-5.4
Nc1ccc(C(=O)N2CCCC2)cc1	3.4	-4.8	0.6	2.0	nt	nt
CCCc1[nH]n(-c2nc3ccccc3s2)c(=O)c1C=NCCCOC	-4.3	-1.8	-2.9	11.2*	-5.1	-1.9
CNC(C)C(=O)NC(C(=O)N1CCCC1C(=O)Nc1ccc2[nH]ccc2c1)C(C)C (stereo not drawn)	2.4	-9.3	2.5	-6.1	nt	nt
O=C(O)c1ccc(-n2c(-c3cc(-c4ccco4)[nH]n3)n[nH]c2=S)cc1	1.5	8.9	0.8	31.4*	22.6*	9.7
Cc1ccc(N(C(=O)CCC(=O)Nc2cc(C)on2)C(C(=O)NC2CCCC2)c2ccncc2)cc1 (stereo not drawn)	0.5	4.0	-0.6	10.4*	6.2	4.0
[O-]C1=N/[N+](=C/c2ccccc2Cl)CC1	5.6	6.5	2.6	11.4*	-5.8	-2.0
CC1=C(SCc2ccccc2)C(=O)c2ccccc2C1=O	1.7	2.8	2.3	-1.6	nt	nt
COCC1CCCN(C(=O)c2cc(COc3cncc(Cl)c3)on2)C1 (stereo not drawn)	-0.5	-7.4	2.1	0.5	nt	nt
C=CCn1c(SCC(=O)c2[nH]c(C)c(C(=O)OCC)c2C)nc2scc(-c3ccc(OC)c(OC)c3)c2c1=O	7.6	10.6*	-1.5	6.2	-9.1	-1.5
CCC1CCCCN1S(=O)(=O)c1ccc(NC(=O)c2ccncc2)cc1 (stereo not drawn)	-1.8	-2.5	-3.6	3.8	nt	nt
COc1ccccc1CNC(=O)CCc1ccccc1	-2.6	-0.5	2.9	10.3*	3.8	0.4
O=c1c2cc([N+](=O)[O-])cc([N+](=O)[O-])c2[nH]n1-c1ccccc1	-2.3	-5.6	-1.0	5.2	nt	nt
SMILES	NPR2 activator	PLC-beta3 inh	NPR1 activator	PLCg1 inh	PLCgamma1 ctr	PLCbeta3 conf
CN(C1=C(NC(=O)c2ccc(Cl)cc2)C(=O)c2ccccc2C1=O)c1ccccc1	-6.4	0.9	-11.9	12.3*	7.4	5.4
N#Cc1ccc(C23CC4(C2)[C@H](CN(Cc2ccc(-c5ccccc5)cc2)[C@@H]4c2ccccc2)C3c2ccc(Cl)nc2)cc1 (stereo partly drawn)	-8.0	2.8	-3.8	13.0*	-9.9	-14.8
Cc1[nH]n(-c2ccccc2)c(=O)c1C(C[N+](=O)[O-])c1ccccc1Cl (stereo not drawn)	5.8	-2.2	0.8	0.3	nt	nt
COc1cc(-c2nc3cnccn3c2Nc2c(C)cccc2C)ccc1O	-5.0	i	0.8	i	nt	nt
CC(=O)C1=C(O)C(=O)N(Cc2cccnc2)C1c1ccc(C(C)C)cc1 (stereo not drawn)	-3.6	-6.9	-3.5	-3.4	nt	nt
CC(=O)c1c(C)[nH]c(C(=O)OCC(=O)NCCc2ccc(Cl)cc2)c1C	-2.1	2.2	1.5	10.7*	3.4	-1.6
CN(C(=O)c1cccc(NC(=O)Cc2cccc(NC(=O)C3CCN(C(=O)C4CC4)CC3)c2)c1)C1CCC1	1.9	1.3	2.8	1.7	nt	nt
Cc1ccc(-c2nnc(SCC(=O)NC3CCCC3)n2N)cc1	1.9	8.9	5.7	11.6*	-2.6	0.1
Cc1cccnc1N1C(=O)c2ccc(C(=O)O)cc2C1=O	-2.7	-3.5	0.8	3.8	nt	nt
O=C(NCC1CCCCC1)c1cccnc1	4.5	-6.9	-0.9	-0.5	nt	nt
COc1ccc(NC(=O)c2cnc3sccn3c2=O)cc1	-3.1	-7.5	2.1	-3.9	nt	nt
CC1=NN(c2ccccc2C(=O)O)C(=O)C1N=Nc1ccccc1 (stereo not drawn)	1.3	-7.6	-5.3	0.2	nt	nt
C/C=C(\C)CN1CCCC(CO)(Cc2ccccc2)C1 (stereo not drawn)	-3.5	-4.8	1.0	12.0*	-1.6	0.1
Cc1cc(C(=O)COC(=O)c2ccccc2O)c(C)n1Cc1cccs1	3.9	-8.8	1.4	-2.4	nt	nt
O=C(O)CCC(=O)N1CCc2cc(S(=O)(=O)N(CCc3ccccc3)Cc3ccccc3)ccc21	2.9	4.0	4.8	10.2*	-2.8	-6.3
CCOc1cccc(C(=O)Nc2cccc(-c3nc4ncccc4o3)c2C)c1	0.7	-2.2	2.7	2.7	nt	nt
O=C(CCNS(=O)(=O)c1ccccc1C(F)(F)F)NCCCSc1ccccc1	-5.9	-0.7	-3.5	11.8*	-6.1	-0.7
NC1=NC(=O)/C(=C/c2cccs2)S1	-2.7	2.4	0.5	14.7*	1.5	3.1
O=C(NNS(=O)(=O)c1ccc(Cl)cc1)c1ccc(S(=O)(=O)N2CCCCC2)cc1	-0.3	11.1*	-1.7	5.0	-4.1	-6.1
CCCOc1ccc(C2C(=O)N(C3CCCCC3)CC(=O)N2C2CC2)cc1OC (stereo not drawn)	6.3	-1.5	-0.1	13.2*	-5.8	-3.4
COc1cc(C(O)c2nc(/C=C/c3ccccc3)cs2)ccc1F (stereo not drawn)	4.1	1.1	4.8	-3.4	nt	nt
